About 3,200 (25%) of roughly 13,000 compounds showed an effect of 50% or more. Some of the results follow.
Tested on: P. falciparum stage V gametocytes
Set-up: BacTiter-Glo ATP luminescence viability of purified stage V gametocytes in 384-well plates, per cent inhibition versus DMSO
Conditions: 48 h, 5 µM; inhibitor

Compound	% Inhibition [%]
Clc1ccc(-c2ncc(-c3ccncc3)[nH]2)cc1Cl [TCMDC-135775]	-31.04
CC1CN(c2cnn(Cc3ccc(NC(=O)Nc4cccc(C(F)(F)F)c4)cc3)c(=O)c2Cl)CC(C)N1 (stereo not shown) [TCMDC-141938]	-19.52
CCc1ccc(CN(Cc2ccc(C)cc2)Cc2ccc(NC(C)=O)cc2)cc1 [TCMDC-140034]	13.22
COC(=O)c1ccc(CC(C)NCC(O)c2cccc(C(F)(F)F)c2)cc1C (stereo not shown) [TCMDC-131470]	8.047
COc1ccc(-c2ccc(NC(=O)c3ccc(Cl)cc3)cc2)cc1CN1CCC(O)CC1 [TCMDC-133337]	0.3946
Cc1ccc2[nH]c(-c3ccc(/C=C/C(=O)NC4CCN(Cc5ccccc5)CC4)cc3)nc2c1C [TCMDC-140451]	-45.16
COc1cc(C)nc2ccc(NC(=O)c3ccc(C(=O)Nc4ccc5nc(C)cc(OC)c5c4)cc3)cc12 [TCMDC-139502]	14.93
O=C(N[C@@H](Cc1ccccc1)C(=O)NCc1cccc(C(F)(F)F)c1)c1ccc(O)c(-c2ccc(Cl)c(Cl)c2)c1 [TCMDC-140833]	12.7
Cc1ncc([N+](=O)[O-])n1CCOC(=O)NC(NCC1COc2ccccc2O1)C(Cl)(Cl)Cl (stereo not shown) [TCMDC-125611]	93.51
COc1ccc2nccc([C@@H](O)CN3CCC(NCCOc4ccc(F)cc4Cl)CC3)c2c1 [TCMDC-140660]	20.67
CCOc1ccc(C(C)NC(=O)Cc2ccccc2F)cc1OCC (stereo not shown) [TCMDC-123564]	31.28
CCCN(CCC)c1nn2c(=O)c(C(=O)N3CCN(Cc4ccccc4)CC3)cnc2s1 [TCMDC-125272]	-5.242
COc1ccc(NC(=O)/C=C/c2ccccc2Cl)cc1OCCN1CCC(Cc2cc3ccccc3[nH]2)CC1 [TCMDC-140920]	-36.18
Nc1nc(N)c2c(ccc3c2ccn3Cc2cccc3ccccc23)n1 [TCMDC-137996]	88.02
COc1cccc(CN2CCC(N3CCc4cc(NC(=O)c5cc(C)on5)ccc43)C2)c1OC (stereo not shown) [TCMDC-135077]	7.17
CCCCNCCOc1ccc(-c2nc(-c3ccccc3)c(-c3ccccc3)[nH]2)cc1 [TCMDC-138053]	74.26
COc1ccccc1CNc1ccnc(NCCc2cccc(C(F)(F)F)c2)n1 [TCMDC-135117]	62.08
COc1cccc(NC(=O)Cn2c(C)c(C#N)c3ccccc32)c1 [TCMDC-125424]	84.65
CCC(C)(C)NC(C)C(O)c1ccc(C(F)(F)F)cc1 (stereo not drawn) [TCMDC-138152]	-4.943
NC1=NC2(CCCCC2)N(OCCCCCCc2ccccc2)C(N)=N1 [TCMDC-131605]	26.32
Cc1nc(-c2cccc(C(=O)NC3CCC(CCN4CCc5ccc(-c6cccnc6)cc5CC4)CC3)c2)no1 (stereo not shown) [TCMDC-140228]	-46.69

Compound	% Inhibition [%]
c1cc2nc(CCCCc3nc4ccc(C5=N[C@H]6CCCC[C@H]6N5)cc4[nH]3)[nH]c2cc1C1=N[C@H]2CCCC[C@H]2N1 [TCMDC-137233]	16.03
N#Cc1cccc(C(=O)Nc2cccc(-c3ccc(C(=O)Nc4cccnc4)cc3)c2)c1 [TCMDC-133695]	-12.11
Cc1cc(N[C@@H](Cc2ccccc2)C(=O)NCCc2ccccc2)nc(NCCOc2ccccc2)n1 [TCMDC-134879]	65.02
CC(C)(C)c1cc(NC(=O)c2ccc(Cl)c([N+](=O)[O-])c2)cc(C(C)(C)C)c1 [TCMDC-125604]	2.881
CCOc1cc2ncnc(Nc3cc(Cl)c(Cl)c(Cl)c3)c2cc1OCC [TCMDC-131926]	9.404
N#CCCN1CCN(Cc2cccc(-c3ccc(-c4nc5ccc(F)cc5[nH]4)cc3)c2)CC1 [TCMDC-133860]	-16.76
O=S(=O)(NCCN1CCCC1)c1ccc(-c2ccc(CNCc3ccsc3)cc2)cc1 [TCMDC-132281]	102.2
CN(C)CCNCc1ccc(-c2ccc3c(Nc4ccc(F)cc4Cl)ccnc3c2)o1 [TCMDC-138449]	71.06
CNC(=O)c1cncc(/C=C/c2ccccc2S(N)(=O)=O)c1 [TCMDC-138266]	49.76
CCNC(=O)Nc1ccc(N(C)c2ccnc(NC3CC3)n2)cc1 [TCMDC-138763]	40.84
Cc1cc(N2CCCC2)nc(Nc2ccc(NC(=O)COc3ccccc3)cc2)n1 [TCMDC-124969]	-41.99
O=C(Nc1cccc(-c2ccc(-c3nc4ccc(C(F)(F)F)cc4[nH]3)cc2)c1)c1cnc[nH]1 [TCMDC-136938]	-50.65
COc1ccc2nccc([C@@H](O)CN3CCC(NCCOc4ccccc4[N+](=O)[O-])CC3)c2c1 [TCMDC-140711]	39.45
Cc1ccc2nc(C)cc(NN=CC=Cc3ccccc3)c2c1 [TCMDC-123974]	-10.18
CN1CCCN(Cc2ccc(-c3ccc(NS(=O)(=O)c4cccc5cccnc45)cc3)cc2)CC1 [TCMDC-136478]	98.81
O=C(CN1CCCCC1)Nc1ccc(Nc2nccc(NCC(O)c3ccccc3)n2)cc1 (stereo not shown) [TCMDC-136469]	-6.593
CCc1cn2c3c(cc(C(=O)N[C@@H](Cc4cccc(Cl)c4)[C@H](O)CNC4CCOCC4)cc13)N(C)S(=O)(=O)CC2 [TCMDC-135650]	67.17
Cc1cc(NC(=O)c2ccco2)ccc1OC1CCN(Cc2ccc(F)cc2)C1 (stereo not shown) [TCMDC-133760]	22.57
NCCNc1ccc([N+](=O)[O-])cc1C(=O)Nc1cccc(Cl)c1 [TCMDC-123690]	33.32
O=C(Nc1ccc2c(c1)OCO2)NC1CCN(c2ccnc(NCc3ccc(F)cc3)n2)CC1 [TCMDC-133635]	26.57
O=C(C=Cc1cccs1)N(CCCn1ccnc1)c1nc2ccc(F)cc2s1 [TCMDC-124928]	96.26

Compound	% Inhibition [%]
COCCNCc1ccc(-c2ccc(CNc3ccc4ncccc4c3)cc2)cc1 [TCMDC-140723]	92.65
Cc1ccc(NC(=O)c2c(C)noc2-c2snnc2C)cc1 [TCMDC-125783]	10.03
O=C(O[C@@H]1CN[C@H](C#Cc2cc3c(Nc4ccc5c(cnn5Cc5ccccc5)c4)ncnc3s2)C1)N1CCCC1 [TCMDC-135376]	21.76
Cc1ccc(CNC(=O)[C@H](Cc2ccccc2)Nc2ccnc(NCC3CCCCC3)n2)cc1 [TCMDC-134709]	-30.11
COc1cc(-c2[nH]c(-c3ccc(OCCN(C)C)cc3)cc2-c2ccncc2)ccc1Cl [TCMDC-141225]	-13.45
CCc1nnc2sc(-c3cccc(NC(=O)c4ccc(OC)c(Cl)c4)c3)nn12 [TCMDC-125049]	-8.625
Fc1ccc2[nH]c3c(NCCCN4CCOCC4)ncnc3c2c1 [TCMDC-124555]	-45.7
CC(=O)N1N=C(c2ccc(Cl)cc2)Sc2c1nc(-c1ccccc1)n2C(C)=O [TCMDC-124899]	80.4
Cc1cc(N(C)C2CCN(C)C2)nc(Nc2ccc(Cl)cc2)n1 (stereo not drawn) [TCMDC-137010]	65.31
Cc1c(OC(C)C)nc2ccccc2c1C(=O)N[C@H](c1cccc(F)c1)C1CC1 [TCMDC-135994]	-18.71
Cc1nc2nc(N)nc(N)c2c(C)c1Cc1ccc([N+](=O)[O-])cc1 [TCMDC-137636]	77.57
Cn1cncc1C(=O)NC1CCN(c2ccnc(Nc3ccc(F)cc3)n2)C1 (stereo not shown) [TCMDC-133600]	-9.129
O=C(N[C@@H](Cc1ccccc1)C(=O)NC1CCCCC1)c1ccc(O)c(-c2ccc(Cl)c(Cl)c2)c1 [TCMDC-140824]	35.45
CC[C@H]1CN(Cc2ccco2)CC[C@H]1CCCc1ccnc2ccc(O)cc12 [TCMDC-140336]	6.613
Cc1[nH]c(C)c(-c2ccc(-c3cccc(C(F)(F)F)c3)nc2)c(=O)c1Br [TCMDC-135911]	22.21
Cc1cccc2[nH]c(-c3cccc(-c4cccc(NC(=O)c5cccnc5Cl)c4)c3)nc12 [TCMDC-136839]	42.83
CCc1ccc(NC(=O)c2cccc(CN3CCCN(CC4CCCCC4)CC3)c2)cc1 [TCMDC-135988]	-39.09
O=C(Nc1ccc(OC2CCN(Cc3ccccc3)CC2)c(Cl)c1)c1ccsc1 [TCMDC-133989]	12.12
COc1cccc2cc(C(=O)N[C@@H](CC(C)C)C(=O)N[C@H](/C=N/N(C)C(=O)OC(C)(C)C)CC(=O)OC(C)(C)C)oc12 [TCMDC-136092]	4.382

— paper PMC4552634, “A New Set of Chemical Starting Points with Plasmodium falciparum Transmission-Blocking Potential for Antimalarial Drug Discovery” (PLoS ONE, 2015)
